# Reference: PubChem BioAssay
# Several values for one entry are separate records, joined by “and”; a condition that tells them apart may be missing. Equal values may be shown once. Unmarked numbers belong to inactive results. Activity calls are given as the source filed them.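 How the source made its calls: active means thallium flux through the channel raised or lowered by more than 3 SD from vehicle-only wells, actives on both sides; inactive means the rest.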
# Columns and labels:
# Test in all cases: BK channel mutant inhibitors and activators – cell-based, U2OS BacMam, thallium flux, beta subunits, selectivity assay, profiling panel (AID 1259406);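 further: initial slope of Thallos dye fluorescence rise after thallium is added; log ratio against the mean of 0.3% DMSO vehicle wells on the same plate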
# F380Y/beta2Delta = details: U2OS BacMam BK variants, at 30 µM
# F380Y/beta4 = details: U2OS BacMam BK variants, at 30 µM
# [1] = target: Calcium-activated potassium channel subunit alpha-1 (Homo sapiens) + Leucine-rich repeat-containing protein 26 (Homo sapiens) (UniProt Q12791+Q2I0M4); details: U2OS BacMam BK variants, F380Y/Slo1WT/gamma1, at 30 µM
# R275C = details: U2OS BacMam BK variants, at 30 µM
# R275C/beta1 = details: U2OS BacMam BK variants, at 30 µM
# R275C/beta2Delta = details: U2OS BacMam BK variants, at 30 µM
# R275C/beta4 = details: U2OS BacMam BK variants, at 30 µM
# R275C/Slo1WT/beta2 = details: U2OS BacMam BK variants, at 30 µM
# Calcium-activated potassium channel subunit alpha-1 (Homo sapiens) + Leucine-rich repeat-containing protein 26 (Homo sapiens), sequence (Q2I0M4 whole entry, looked up, one chain of several): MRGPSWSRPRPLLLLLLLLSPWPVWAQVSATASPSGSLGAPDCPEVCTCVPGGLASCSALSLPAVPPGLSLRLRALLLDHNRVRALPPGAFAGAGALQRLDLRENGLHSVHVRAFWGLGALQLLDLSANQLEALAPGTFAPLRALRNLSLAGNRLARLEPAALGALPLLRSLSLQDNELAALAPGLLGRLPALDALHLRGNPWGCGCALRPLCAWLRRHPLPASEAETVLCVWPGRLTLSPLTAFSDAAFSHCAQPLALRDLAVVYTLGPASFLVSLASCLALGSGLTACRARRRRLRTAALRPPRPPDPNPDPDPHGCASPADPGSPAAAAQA
Compound,log fold change Tl+ flux (F380Y/beta2Delta),log fold change Tl+ flux (F380Y/beta4),log fold change Tl+ flux [1],log fold change Tl+ flux (R275C),log fold change Tl+ flux (R275C/beta1),log fold change Tl+ flux (R275C/beta2Delta),log fold change Tl+ flux (R275C/beta4),log fold change Tl+ flux (R275C/Slo1WT/beta2)
CC[N+](C)(CC)CCOC(=O)C(O)(c1ccccc1)C1CCCCC1 (stereo not drawn),-0.0141,-0.0257,0.0349,-0.0159,-0.00643,0.0312,0.0157,0.0812 (active)
CCCN1CCCC[C@H]1C(=O)Nc1c(C)cccc1C,0.0505,0.0334,-0.0126,0.0086,0.0221,0.0105,0.0113,0.0315
COc1cc(OC)c(C(=O)CCCN2CCCC2)c(OC)c1,-0.00493,-0.0142,0.0079,0.0465,0.0151,0.0392,0.0301,0.0326
CC(C)(C)NC(=O)[C@H]1CC[C@H]2[C@@H]3CC[C@H]4NC(=O)C=C[C@]4(C)[C@H]3CC[C@]12C,0.0468,0.00105,-0.00445,-0.0443,-0.0219,0.0533,0.00132,-0.0253
CC(C)NCC(O)COc1ccc(COCCOC(C)C)cc1 (stereo not drawn),0.00366,0.0255,0.0397,-0.0696,-0.003,-0.0507,0.0137,0.0109
O=C1CC2(CCCC2)CC(=O)N1CCCCN1CCN(c2ncccn2)CC1,0.0619,0.0587,0.00932,0.00417,0.0329,-0.0367,0.0017,-0.02
Cc1nccn1CC1CCc2c(c3ccccc3n2C)C1=O (stereo not drawn),-0.00534 and 0.0144,0.0398 and -0.017,-0.0199 and 0.0181,-0.0259 and 0.0252,-0.00728 and 0.00537,-0.00652 and 0.0192,-0.00238 and 0.0058,0.0288 and 0.00389
Cc1cccc(C)c1OCC(C)N (stereo not drawn),0.00522,0.033,0.0106,0.0441,0.0258,0.00537,0.0107,0.0729
Cc1c(O)cccc1C(=O)N[C@@H](CSc1ccccc1)[C@H](O)CN1C[C@H]2CCCC[C@H]2C[C@H]1C(=O)NC(C)(C)C,-0.0274,0.0671,0.0165,-0.105,0.237 (active),-0.0795,-0.0349,-0.0218
Cc1ccsc1C(=CCCN1CCC[C@@H](C(=O)O)C1)c1sccc1C,0.0383,0.0453,0.0044,-0.056,0.0901 (active),0.0627,0.0287,0.0117
O=C1c2cccc3c2[C@H](CCC3)CN1[C@@H]1CN2CCC1CC2,0.0262,0.0479,0.0044,-0.0177,-0.00783,0.00552,-0.0169,-0.0269
CN(C)CC[C@@H](c1ccc(Cl)cc1)c1ccccn1,0.0413,0.0471,-0.00445,-0.0353,0.0461,0.00905,0.0349,0.0166
O=c1[nH]cnc2c1ncn2[C@H]1CC[C@@H](CO)O1,0.0117,-0.00261,0.0216,-0.0353,-0.00622,-0.00829,0.000837,0.00413
CCOc1cc(N)c(Cl)cc1C(=O)NCC1CN(Cc2ccc(F)cc2)CCO1 (stereo not drawn),0.0207,-0.0442,0.0207,-0.0128,0.0447,0.108 (active),0.0132,0.00286
CC1(C)S[C@@H]2[C@H](N=CN3CCCCCC3)C(=O)N2[C@H]1C(=O)O,-0.0627,-0.00589,-0.0112,0.00945,0.0251,0.116 (active),-0.0211,-0.0045
Cc1cnc(NC(=O)C2=C(O)c3ccccc3S(=O)(=O)N2C)s1,0.0267,0.0475,0.0367,-0.0331,0.00607,0.00306,0.00145,0.0334
